# Reference: ChEMBL document CHEMBL4513216, “Probing the Open Global Health Chemical Diversity Library for Multistage-Active Starting Points for Next-Generation Antimalarials” (ACS Infect Dis, 2020)
# The campaign covered roughly 65,000 compounds. About 2,100 (3.2%) showed an effect of 50% or more. The median lay at about -52%. Shown is part of a subset that was picked to be rich in strong results.
# Test system: Plasmodium falciparum
# Assay: Screen against P. falciparum Asexual Blood Stage (ABS), at 5uM
# Type: functional, Dd2
# Conditions: tested at 5 uM
row,Structure (SMILES),INHIBITION [%]
1,CC(Nc1ncnc2c1CCNC2)c1ccc2c(c1)CCCC2 (configuration not stated),71.2
2,CN(C)c1nc2c(c(N(C)Cc3n[nH]c4c3CCCC4)n1)CCNCC2,84.4
3,Cc1ncc2c(c1CNC(=O)C1(C)CCCO1)CCNC2 (configuration not stated),-148
4,COc1cccc(CN(Cc2ccco2)Cc2[nH]cnc2C)c1,86.4
5,Clc1cccc2c3c([nH]c12)CCN(Cc1cc2n(n1)CCCNC2)C3,89.7
6,COCC(=O)N1CCC2(CCN(Cc3cccnc3)C2)CC1,-7.11
7,O=C(Cc1cnc(-c2c(Cl)cccc2Cl)s1)N1CCC2(CC1)OCCO2,-87.1
8,NC(=O)CN1CCCN(C(=O)Cc2ccc(Br)cc2)CC1,-114
9,CC(Cc1c(F)cccc1F)NC(=O)CN(CC(N)=O)C(C)C (configuration not stated),-23.8
10,Cc1[nH]c2c(C)cccc2c1CC(=O)N(C)CCN(C)C,46.3
11,O=C(Nc1cccnc1)[C@H]1CN(Cc2nccs2)C[C@H]2OCC[C@@H]12,-93.3
12,Cc1cnc(N2CCN(C)c3ncccc3C2)nc1,-91.5
13,O=C(c1ccnc(-n2cnnc2)c1)N1CCCC2(CCNC2)C1 (configuration not stated),-120
14,Cc1nc(CN2CCCC3(CCN(c4cccnc4)C3=O)C2)cs1 (configuration not stated),-34.3
15,O=C(C1CC1)N1CCc2c(ncnc2N2CCN3CCCC3C2)C1 (configuration not stated),-21.1
16,CN(C)C(=O)CN1C[C@@H]2OCCN(c3ncc(F)cn3)[C@@H]2C1,-196
17,COc1cc(CNC(C)Cn2cccn2)cc2c1OCO2 (configuration not stated),-32.2
18,COCCN1CCCC12CCCN(c1ncccn1)C2 (configuration not stated),-47.3
19,CS(=O)(=O)N1CCC(Nc2ccc(C#N)c(C(F)(F)F)c2)CC1,-14.2
20,Cc1nc(C2(NCC(=O)NC(=O)NCc3cccs3)CCCCC2)no1,-111
21,CC(C)(C)n1cc(C2=CCN(CCNC(N)=O)CC2)cn1,-161
22,CCNCCc1nc2cc(F)ccc2[nH]1,-115
23,O=C1CC[C@H]2[C@@H](CCN2Cc2ccco2)N1,-46.7

row,Structure (SMILES),INHIBITION [%]
1,Cc1cccc(CN2CCC[C@@H]3CN(C(=O)c4ccco4)C[C@@H]32)n1,-73.5
2,Cc1ccc(-n2cnnn2)cc1NCC(=O)Nc1cc(F)ccc1F,72.3
3,CC(C)c1cc(N2CC[C@H](F)C2)n2nccc2n1,70.9
4,COCCN1C(=O)C2(CCN(CC3CC3)CC2)c2ccccc21,-18
5,CCN1CCC2(CCC1=O)CN(c1nccc(N)n1)CCN2C (configuration not stated),-4.03
6,c1cncc(N2CC[C@@H]3CN(CC4CC4)C[C@@H]3C2)c1,6.94
7,COCCN1CCO[C@@H]2CN(S(=O)(=O)c3cccnc3)C[C@@H]2C1,-76.3
8,Cc1cccc(CN(Cc2ccc(C)o2)C2CC(C)(C)NC(C)(C)C2)n1,77.4
9,CC(C)(C)C(=O)N1C[C@H](c2ccsc2)[C@H]2CN(C3CCCC3)CC[C@H]21,72.6
10,CCc1ccc(-c2cc(C(F)(F)F)nc(N3CCC(N)CC3)n2)cc1,82.4
11,c1cncc(OC[C@@H]2CCC[C@@]23CN(Cc2nccs2)CCO3)c1,-85.2
12,Cn1cncc1CN1C[C@@H]2OCCN(c3ncccn3)[C@@H]2C1,-99.1
13,Cc1nnc(N2CC[C@@]3(O)CCNC[C@H]3C2)c2ccccc12,-14.9
14,CCc1nnc(C(C)N2CCCN(C(=O)Oc3ccccc3)CC2)o1 (configuration not stated),-87.2
15,Cc1cc(C)nc(Nc2ccc(C3CCCCN3)cn2)n1 (configuration not stated),-64.1
16,Cc1ncsc1CN1C[C@@H]2CCCO[C@@H]2[C@H](Nc2ccccn2)C1,-27.2
17,CC(C)(C)C(=O)N1C[C@H](c2ccsc2)[C@H]2CN(C3CCCCC3)CC[C@H]21,77.3
18,CSc1ncc(CN2C[C@@H]3CC[C@H]2CN(C2CCOCC2)C3)cn1,-18.2
19,Fc1ccc2c(c1)C1(CCNCC1)CC2OCC1CC1 (configuration not stated),70.1
20,COCCN1CCC(c2cncc(-c3cccc(Cl)c3)n2)CC1,71.1
21,Cc1nc(C)c(CC(=O)N2C[C@H]3CC[C@@H](C2)N(CC2CC2)C3)s1,-79.3
22,Fc1cnc(N2CC3(CCN(CC4CC4)C3)C2)nc1,-62.7
23,CNc1cc(C2CCCNC2)nc(C)n1 (configuration not stated),-80.8

row,Structure (SMILES),INHIBITION [%]
1,CN(C)C[C@H]1C[C@@H]2CN(Cc3ccco3)C[C@@H]2O1,38.9
2,COc1cc(CNC(C)Cn2ccnc2)cc2c1OCCO2 (configuration not stated),-34
3,O=C(NCc1ccccc1)N1C[C@H]2CCN[C@H]2C1,-86.8
4,O=C(Nc1cccnc1)[C@@H]1COC[C@H]2CN(C3CCCC3)C[C@H]21,-20.2
5,Cc1cnc(Nc2cccc(C3CCCN3Cc3cn(C)nc3C)n2)s1 (configuration not stated),89.8
6,Cc1cccc(Nc2ccc(C3CCCCN3)cn2)n1 (configuration not stated),81.4
7,CN(C)CCN1CCN(Cc2ccco2)Cc2cccnc21,11.9
8,COc1cc(Oc2ncccc2C(F)(F)F)ccc1CN1CCCC1,79.4
9,O=C(NC1CC1)C1CCN(c2cccc(C(F)(F)F)n2)CC1,79.4
10,Cc1noc(C)c1CN1CCO[C@H]2CN(Cc3cncn3C)C[C@H]21,-42.6
11,CO[C@H]1CCN(Cc2ccccn2)[C@@H]2CN(Cc3ccco3)C[C@H]12,67.7
12,c1cnc(N2C[C@H]3CC[C@@H](C2)N(Cc2ccsc2)C3)nc1,-21
13,CCN1CCC2(CCC1=O)CN(c1ccnc(SC)n1)CCN2C (configuration not stated),-44.5
14,Cc1ccc(C2(CN3CCN(Cc4cncn4C)CC3)CC2)cc1,73.2
15,CN(C)[C@@H]1CN(Cc2cnn(C)c2)[C@@H]2COC[C@H]12,-104
16,CCOCC(O)CN1CCN(C(=O)Cc2cccc(Cl)c2)CC1 (configuration not stated),-87.1
17,Cc1ccc(CNC(CN2CCN(C)CC2)c2ccccc2)cc1 (configuration not stated),79.5
18,Cc1nc2c(C)cccc2cc1C(=O)N1CCC2(CCCNC2)C1 (configuration not stated),-31.7
19,Cc1cccc(CN2C[C@H]3CCC[C@@]3(COCc3csc(C)n3)C2)n1,82
20,COc1ccc(C(=O)C2CCCN(Cc3ccncc3)C2)cc1OC (configuration not stated),-128
21,Cc1ccc(CN2C[C@H]3OC(=O)N(Cc4ccccn4)[C@H]3C2)o1,-74.6
